PubChem BioAssay AID1159580 (chemical genetic matrix, 2015)
Out of some 5,500 compounds screened, about 2,000 (36%) were called active. About 18% were inconclusive and are not listed. Rule as the data show it: active = normalized growth mostly below about 0.91 (no sharp cut-off); inconclusive = no clear call, values can overlap the other calls; inactive = mostly above about 0.92. The list shows a part of the results.

Test: chemical genetic growth profiling, strain panel (AID 1159580);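 also: tested at 20 µM; growth read once vehicle control cultures reached saturation at 30 °C; 1 = growth at the plate median or of vehicle wells; lower values mean less growth of the strain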
Details: growth OD

Measured: normalized growth

COC(=O)c1c(OC)cc2c(c1C)Oc1c(Cl)c(O)c(Cl)c(C)c1C(=O)O2
inactive: S. cerevisiae deletion strains, locus YJR075W, strain HOC1, stronger effect = lower value 0.893 | S. cerevisiae deletion strains, locus YKL009W, strain mrt4, stronger effect = lower value 0.975 | S. cerevisiae deletion strains, locus YKL068W, stronger effect = lower value 0.976 | S. cerevisiae deletion strains, locus YKL085W, strain MDH1 (second series), stronger effect = lower value 0.979 | S. cerevisiae deletion strains, locus YKL085W, strain MDH1, stronger effect = lower value 0.979 | S. cerevisiae deletion strains, locus YKL160W, strain elf1, stronger effect = lower value 0.993 | S. cerevisiae deletion strains, locus YKR001C, strain vps1, stronger effect = lower value 0.949 | S. cerevisiae deletion strains, locus YKR026C, strain gcn3, stronger effect = lower value 0.977 | S. cerevisiae deletion strains, locus YKR091W, strain srl3, stronger effect = lower value 0.986 | S. cerevisiae deletion strains, locus YLL001W, strain dnm1, stronger effect = lower value 0.979 | S. cerevisiae deletion strains, locus YLL026W, stronger effect = lower value 0.983 | S. cerevisiae deletion strains, locus YLL041C, strain sdh2, stronger effect = lower value 0.978 | S. cerevisiae deletion strains, locus YLR027C, strain aat2, stronger effect = lower value 0.991 | S. cerevisiae deletion strains, locus YLR039C, strain RIC1, stronger effect = lower value 0.796 | S. cerevisiae deletion strains, locus YLR058C, strain SHM2, stronger effect = lower value 0.919 | S. cerevisiae deletion strains, locus YLR102C, strain apc9, stronger effect = lower value 0.927 | S. cerevisiae deletion strains, locus YLR113W, strain HOG1, stronger effect = lower value 0.968 | S. cerevisiae deletion strains, locus YLR221C, strain rsa3, stronger effect = lower value 0.982 | S. cerevisiae deletion strains, locus YLR258W, strain gsy2, stronger effect = lower value 0.992 | S. cerevisiae deletion strains, locus YLR262C, strain YPT6 (second series), stronger effect = lower value 0.927 | S. cerevisiae deletion strains, locus YLR262C, strain YPT6, stronger effect = lower value 0.795 | S. cerevisiae deletion strains, locus YLR268W, strain sec22, stronger effect = lower value 0.905 | S. cerevisiae deletion strains, locus YLR320W, strain mms22, stronger effect = lower value 0.964 | S. cerevisiae deletion strains, locus YLR330W, strain CHS5, stronger effect = lower value 0.929 | S. cerevisiae deletion strains, locus YLR342W, strain FKS1 (second series), stronger effect = lower value 0.927 | S. cerevisiae deletion strains, locus YLR342W, strain FKS1, stronger effect = lower value 0.986 | S. cerevisiae deletion strains, locus YLR357W, strain rsc2, stronger effect = lower value 1.05 | S. cerevisiae deletion strains, locus YLR370C, strain arc18, stronger effect = lower value 0.984 | S. cerevisiae deletion strains, locus YLR371W, strain rom2, stronger effect = lower value 0.976 | S. cerevisiae deletion strains, locus YLR384C, strain iki3, stronger effect = lower value 0.994 | S. cerevisiae deletion strains, locus YLR418C, strain cdc73, stronger effect = lower value 0.863 | S. cerevisiae deletion strains, locus YML016C, strain PPZ1, stronger effect = lower value 0.936 | S. cerevisiae deletion strains, locus YML032C, strain rad52, stronger effect = lower value 0.96 | S. cerevisiae deletion strains, locus YML120C, strain ndi1, stronger effect = lower value 0.973 | S. cerevisiae deletion strains, locus YML124C, strain tub3, stronger effect = lower value 0.945 | S. cerevisiae deletion strains, locus YMR058W, strain fet3, stronger effect = lower value 0.982 | S. cerevisiae deletion strains, locus YMR078C, strain ctf18, stronger effect = lower value 0.935 | S. cerevisiae deletion strains, locus YMR125W, strain sto1, stronger effect = lower value 1.01 | S. cerevisiae deletion strains, locus YMR129W, stronger effect = lower value 1.01 | S. cerevisiae deletion strains, locus YMR205C, strain PFK2, stronger effect = lower value 0.989 | S. cerevisiae deletion strains, locus YMR223W, strain ubp8, stronger effect = lower value 0.947 | S. cerevisiae deletion strains, locus YMR231W, strain pep5, stronger effect = lower value 0.993 | S. cerevisiae deletion strains, locus YMR307W, strain GAS1, stronger effect = lower value 0.869 | S. cerevisiae deletion strains, locus YNL067W, strain RPL9B, stronger effect = lower value 0.895 | S. cerevisiae deletion strains, locus YNL071W, strain lat1, stronger effect = lower value 0.982 | S. cerevisiae deletion strains, locus YNL128W, strain TEP1, stronger effect = lower value 0.89 | S. cerevisiae deletion strains, locus YNL153C, strain GIM3, stronger effect = lower value 0.909 | S. cerevisiae deletion strains, locus YNL183C, strain NPR1, stronger effect = lower value 0.9 | S. cerevisiae deletion strains, locus YNL209W, strain ssb2, stronger effect = lower value 0.996 | S. cerevisiae deletion strains, locus YNL233W, strain BNI4, stronger effect = lower value 0.938 | S. cerevisiae deletion strains, locus YNL248C, strain rpa49, stronger effect = lower value 1.02 | S. cerevisiae deletion strains, locus YNL250W, strain rad50, stronger effect = lower value 0.986 | S. cerevisiae deletion strains, locus YNL271C, strain bni1, stronger effect = lower value 0.985 | S. cerevisiae deletion strains, locus YNL298W, strain CLA4, stronger effect = lower value 0.977 | S. cerevisiae deletion strains, locus YNL322C, strain KRE1 (second series), stronger effect = lower value 0.997 | S. cerevisiae deletion strains, locus YNL322C, strain KRE1, stronger effect = lower value 0.937 | S. cerevisiae deletion strains, locus YNR049C, strain mso1, stronger effect = lower value 0.994 | S. cerevisiae deletion strains, locus YNR052C, strain pop2, stronger effect = lower value 0.948 | S. cerevisiae deletion strains, locus YOL006C, strain TOP1, stronger effect = lower value 0.757 | S. cerevisiae deletion strains, locus YOL012C, strain htz1 0.865 | S. cerevisiae deletion strains, locus YOL147C, strain pex11, stronger effect = lower value 0.946 | S. cerevisiae deletion strains, locus YOR001W, strain rrp6, stronger effect = lower value 1.01 | S. cerevisiae deletion strains, locus YOR061W, strain CKA2, stronger effect = lower value 0.892 | S. cerevisiae deletion strains, locus YOR069W, strain VPS5, stronger effect = lower value 0.953 | S. cerevisiae deletion strains, locus YOR070C, strain gyp1, stronger effect = lower value 0.984 | S. cerevisiae deletion strains, locus YOR080W, strain dia2, stronger effect = lower value 0.992 | S. cerevisiae deletion strains, locus YOR083W, strain WHI5, stronger effect = lower value 0.997 | S. cerevisiae deletion strains, locus YOR106W, strain vam3, stronger effect = lower value 1.01 | S. cerevisiae deletion strains, locus YOR136W, strain idh2, stronger effect = lower value 0.943 | S. cerevisiae deletion strains, locus YOR144C, strain elg1, stronger effect = lower value 0.947 | S. cerevisiae deletion strains, locus YOR184W, strain ser1, stronger effect = lower value 0.918 | S. cerevisiae deletion strains, locus YOR231W, strain MKK1, stronger effect = lower value 0.927 | S. cerevisiae deletion strains, locus YOR265W, strain rbl2, stronger effect = lower value 0.989 | S. cerevisiae deletion strains, locus YOR270C, strain vph1, stronger effect = lower value 0.927 | S. cerevisiae deletion strains, locus YOR290C, strain snf2, stronger effect = lower value 0.995 | S. cerevisiae deletion strains, locus YOR316C, strain cot1, stronger effect = lower value 0.933 | S. cerevisiae deletion strains, locus YPL051W, strain arl3, stronger effect = lower value 0.98 | S. cerevisiae deletion strains, locus YPL055C, strain LGE1, stronger effect = lower value 0.864 | S. cerevisiae deletion strains, locus YPL078C, strain atp4, stronger effect = lower value 0.982 | S. cerevisiae deletion strains, locus YPL106C, strain sse1, stronger effect = lower value 1.03 | S. cerevisiae deletion strains, locus YPL240C, strain hsp82, stronger effect = lower value 0.979 | S. cerevisiae deletion strains, locus YPL256C, strain CLN2, stronger effect = lower value 0.938 | S. cerevisiae deletion strains, locus YPR119W, strain clb2, stronger effect = lower value 0.937 | S. cerevisiae deletion strains, locus YPR141C, strain kar3, stronger effect = lower value 0.968 | S. cerevisiae deletion strains, locus YPR167C, strain met16, stronger effect = lower value 0.927 | S. cerevisiae deletion strains, strain wtn01, stronger effect = lower value 0.936 | S. cerevisiae strains, strain wild type, stronger effect = lower value 0.915
active: S. cerevisiae deletion strains, locus YKL190W, strain CNB1, stronger effect = lower value 0.911 | S. cerevisiae deletion strains, locus YMR263W, strain SAP30, stronger effect = lower value 0.882 | S. cerevisiae deletion strains, locus YNL307C, strain MCK1, stronger effect = lower value 0.838 | S. cerevisiae deletion strains, locus YPL241C, strain CIN2, stronger effect = lower value 0.913 | S. cerevisiae deletion strains, locus YPR163C, strain tif3, stronger effect = lower value 0.901
